PMC8384837, “Expanding the binding specificity for RNA recognition by a PUF domain”

Each sequence was assayed against PUM1 PUF domain R8-TWK (Homo sapiens, UniProt Q14671 828-1176, N1122T;Y1123W;Q1126K) (assay: yeast three-hybrid, YBZ-1, SC-Leu-His + 0.5 mM 3-AT, 4 days). Conditions: tags: N-Gal4 AD-HA kept; label: inside an RPR1-promoter hybrid RNA with tandem MS2 sites; ssRNA.
Procedure, shortened: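 Repeat regions from input (SC-Leu) and selection (SC-Leu-His + 0.5 mM 3-AT) plates were PCR-amplified and Illumina-sequenced after four days of growth. The cells were strain YBZ-1 with a LexA–MS2 coat fusion and a HIS3 reporter, co-expressing Pumilio-1 PUF domain libraries and matching RNA elements from a centromeric plasmid. The interaction score is the log change in variant frequency from input to selection, taken in log2 with a pseudocount of 1 for absent variants.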

Sequence of PUM1 PUF domain R8-TWK (Q14671 828-1176 N1122T/Y1123W/Q1126K): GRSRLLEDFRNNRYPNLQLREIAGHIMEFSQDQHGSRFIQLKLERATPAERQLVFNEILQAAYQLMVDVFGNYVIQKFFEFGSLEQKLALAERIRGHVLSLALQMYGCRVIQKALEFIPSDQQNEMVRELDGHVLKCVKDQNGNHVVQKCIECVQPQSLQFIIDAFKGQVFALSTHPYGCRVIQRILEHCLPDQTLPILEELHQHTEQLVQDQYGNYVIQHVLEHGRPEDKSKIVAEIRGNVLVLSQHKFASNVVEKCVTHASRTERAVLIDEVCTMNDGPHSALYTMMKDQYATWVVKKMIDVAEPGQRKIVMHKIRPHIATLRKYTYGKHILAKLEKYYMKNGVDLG

Sequence	binding signal
GGCUAGAACUAGUGGAUCCCCCGGCGCCCGGCGGCUCGAGCCCGGGUAAGUGUAAAUAGUCUGCAUGCCGCCGGGCGCCAUGCCUGCAGGUCGACUCUAGAAAACAUG	5.8 log2 enrichment (interaction score)
GGCUAGAACUAGUGGAUCCCCCGGCGCCCGGCGGCUCGAGCCCGGGUAAGGGUAAAUAGUCUGCAUGCCGCCGGGCGCCAUGCCUGCAGGUCGACUCUAGAAAACAUG	3.33 log2 enrichment (interaction score)
GGCUAGAACUAGUGGAUCCCCCGGCGCCCGGCGGCUCGAGCCCGGGUAAGCGUAAAUAGUCUGCAUGCCGCCGGGCGCCAUGCCUGCAGGUCGACUCUAGAAAACAUG	2.23 log2 enrichment (interaction score)
